LmPK inhibitor: qHTS Assay for Inhibitors of Leishmania Mexicana Pyruvate Kinase (LmPK); purified LmPK, Kinase-Glo ATP luminescence, 1 h; Q27686; Potency, µM (top dose mostly 57.5 µM), for the others: top-dose activity change, negative = inhibition, most hits filed as inhibitors; 290,000 tested, 0.37% active; AID 1721, 2009; also: potency is read from the fitted curve at half-maximal effect; % is scaled to controls: 0 for no effect and ±100 for the full control effect
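Purified LmPK (0.1 nM) converted ADP (0.1 mM) to ATP with PEP (0.5 mM) in imidazole buffer pH 7.2 with KCl and MgCl2, 1 h at room temperature. ATP was read by Kinase-Glo luminescence; data normalized to uninhibited and no-enzyme controls.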
TbPYK inhibitor: qHTS of Trypanosoma Brucei Inhibitors; pyruvate kinase (Trypanosoma brucei), Q57TT1; TbPYK enzyme, Kinase-Glo Plus ATP luminescence, 45 min; Potency, µM (series often up to 76.8 µM), without a hit: top-dose activity, negative = inhibition, hits mostly inhibitors; 410,000 tested, 0.12% active; AID 624173, 2012; also: potency is read from the fitted curve at half-maximal effect; % is scaled to controls: 0 for no effect and ±100 for the full control effect; nearly all actives have a fitted effect of over 50% in size
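Assay buffer: 50 mM TEA pH 7.2, 100 mM KCl, 10 mM MgCl2, 0.05% BSA, 0.01% Tween-20. Pyruvate kinase from T. brucei plus substrate met compound, then ADP (130 uM final). Luminescence was read post 45 min RT.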
CHX counter: Cycloheximide Counterscreen for Small Molecule Inhibitors of Shiga Toxin; cell reporter, cycloheximide protein synthesis inhibition counterscreen; max response, %; 300,000 tested, 12% active; AID 2314, 2010; in the data active = max response mostly above about 13%, no sharp cut-off; inactive = mostly below about 14%; also: read at 38.3 µM for the half of the compounds with a filed dose; 0% is about no effect
FBPA Giardia inh: qHTS Assay for Inhibitors of Fructose-1,6-bisphosphate Aldolase from Giardia Lamblia. Potency, µM (titrated, usually from 59.6 µM), for inactives: at the highest dose activity, negative = inhibition, usual class: inhibitors. A8B2U2. purified Giardia FBPA. AID 2451, 2010. 290,000 tested, 0.71% active; also: potency is read from the fitted curve at half-maximal effect; % is scaled to controls: 0 for no effect and ±100 for the full control effect; nearly all actives have a fitted effect of over 55% in size
Target sequence (A8B2U2 whole entry, looked up): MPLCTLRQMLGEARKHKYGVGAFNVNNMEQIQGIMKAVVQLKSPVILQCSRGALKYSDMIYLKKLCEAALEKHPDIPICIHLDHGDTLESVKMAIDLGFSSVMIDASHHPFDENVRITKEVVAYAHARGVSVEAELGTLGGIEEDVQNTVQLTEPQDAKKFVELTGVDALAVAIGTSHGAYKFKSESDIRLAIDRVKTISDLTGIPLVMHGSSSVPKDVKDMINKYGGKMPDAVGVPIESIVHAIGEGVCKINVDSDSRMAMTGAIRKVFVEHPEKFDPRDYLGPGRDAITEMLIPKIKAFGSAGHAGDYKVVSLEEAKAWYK
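Giardia FBPA (40 nM reagent) was preincubated 10 min at RT with compound (up to 57.5 uM final), then substrate plus GAPDH/TPI/NAD/arsenate coupling system with diaphorase/resazurin was added; resorufin fluorescence (525/598 nm) was read after 20 min.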
Shiga toxin inh: A qHTS for Small Molecule Inhibitors of Shiga Toxin; Vero cells, Shiga toxin protein synthesis inhibition reporter; inhibition, % at 38.7 µM; 290,000 tested, 9.2% active; AID 2315, 2010; in the data active = inhibition mostly above about 28%, no sharp cut-off; inactive = mostly below about 43%; also: 0% is about no effect
RE007 growth inh: qHTS Assay for Inhibitors of the HIV-1 protein Vpr. 360,000 tested, 0.21% active. S. pombe RE007 Vpr strain, BacTiter-Glo ATP luminescence, 24 h. Potency, µM (doses to about 92.2 µM), for the others: at the top dose activity change, negative = less growth, usual class: inhibitors; active = well fitted falling curve with a large enough effect; inconclusive = small, poorly fitted or top-dose-only effect; inactive = no such curve, though single readings can be large or run the other way; also: potency is read from the fitted curve at half-maximal effect; % is scaled to controls: 0 for no effect and ±100 for the full control effect; nearly all actives have a fitted effect of over 50% in size
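Fission yeast strain RE007, carrying one chromosomally integrated HIV-1 vpr copy, was seeded at OD 0.01 in PMG+AL medium with 23 nL pinned compound. After 24 h at 30 °C and 99% humidity, viability was read by BacTiter-Glo luminescence.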
Active calls of the source: *; ? = inconclusive; . = no result given; [ ] = remark or other dose. The sample as a whole holds a higher share of hits than the screen did. Unless noted, calls follow the shape of the dose curve; as a rule, active = well fitted curve in the direction sought with a large enough effect; inconclusive = small, poorly fitted or top-dose-only effect, or another doubt; inactive = no such curve, though single readings can be large; an effect the other way counts as inactive or inconclusive.

SMILES	LmPK inhibitor	TbPYK inhibitor	CHX counter	FBPA Giardia inh	Shiga toxin inh	RE007 growth inh
CCCN(C(=O)C1CC(=O)N(c2ccccc2C(C)CC)C1)C1CCS(=O)(=O)C1 (configuration not stated)	.	1%	.	.	.	-9%
C/C(=N\N=C(/N)c1nonc1N)c1ccc2c(c1)OCO2	-26%	0%	81*	-1%	55*	-3%
CC(=O)Nc1ccc(-c2csc(NCc3ccccc3)n2)cc1	5%	7%	25*	-7%	62*	-4%
COc1ccc(NC(=O)CSc2nnnn2C)cc1	0%	-3%	-2	2%	19	-3%
COc1ccc(NC(=O)CSc2nc3ccccc3nc2N2CCC(C)CC2)cc1	.	3%	.	.	.	.
Clc1cccc2c1CCN(Cc1nc(-c3cnccn3)no1)C2	0%	1%	-1	-2%	1	7%
COc1ccccc1-n1c(=O)oc2ccc(Cl)cc2c1=O	-5%	-6%	59*	-4%	86*	?
CC(C)(C)c1nc2sc3c(c2c(=O)o1)CCCC3	-15%	4%	-5	4%	-6	-18%
O=C(Nc1nc2ccccc2s1)c1ccc(N2CCCCC2)c([N+](=O)[O-])c1	-1%	4%	45*	1%	102*	-14%
Cc1cc(C)n2cnnc2n1	-2%	-8%	1	-1%	-2	-19%
CN(C)S(=O)(=O)c1cccc(C(=O)NC2CCSc3ccccc32)c1 (configuration not stated)	-6%	5%	-1	.	-12	6%
O=C(CCNS(=O)(=O)c1cccc2nsnc12)Nc1ccc2c(c1)OCCO2	3%	-7%	24*	-11%	43	0%
CCOc1ccc2nc(NC(=O)c3cccn(Cc4ccc(C)cc4)c3=O)sc2c1	.	2%	.	.	.	.
Cc1ccc(NC(=O)Nc2nnc(Cc3ccc([N+](=O)[O-])cc3)s2)cc1C	2%	-7%	18*	3%	31	-7%
CC1(C(=O)NS(=O)(=O)c2cccs2)CCN1C(=O)c1ccccc1CCc1ccccc1 (configuration not stated)	.	7%	.	.	.	10%[18.4 µM]
COc1cccc(NC(=O)C(=O)NCCc2ccc(F)cc2)c1	-3%	4%	41*	0%	91*	-15%
FC(F)C(F)(F)C(F)(F)C(F)(F)c1cc(-c2ccccc2)n[nH]1	7%	0%	22*	-5%	73	?
O=C(OCC(=O)N1CCN(C(=O)c2ccco2)CC1)c1ccccc1NCCO	.	-3%	.	.	.	-9%
O=c1oc2ccccc2n1CSC1=NCCS1	0%	-1%	19*	1%	55	?
COc1cccc2oc3ccc(C#Cc4ccccn4)cc3c(=O)c12	-11%	-13%	66*	9%	47*	-27%
O=C(/C=C/c1ccco1)OCC(=O)N1CCCCC1	.	-6%	.	.	.	3%
O=C(Nc1ccc2ncccc2c1)c1ccccc1Br	-4%	-5%	38*	?	41*	-28%
CN(C)CCNc1oc(/C=C/c2ccccc2)nc1C#N	0%	1%	23*	2%	22	-5%
COc1cccc(CNC(=O)c2c3c(nc4ccccc24)C(=O)N(C2CCCCC2)C3)c1	.	-1%	.	.	.	.
CCOC(=O)c1c(NC(=O)COC(=O)c2ccc(Cl)nc2)sc(C)c1C	.	-12%	.	.	.	-7%
SMILES	LmPK inhibitor	TbPYK inhibitor	CHX counter	FBPA Giardia inh	Shiga toxin inh	RE007 growth inh
COc1ccc(-n2nc3c(N4CCCC(C(=O)NCc5ccccc5C)C4)nnc(C)c3c2C)cc1 (configuration not stated)	.	1%	.	.	.	.
Cc1ccc2oc(Nc3nc(-c4ccccc4)cc(=O)[nH]3)nc2c1	0%	2%	11	0%	3	1%
Cc1ccc(-c2csc(N/N=C/C=C/c3ccccc3)n2)cc1	2%	-17%	16*	-1%	49	7%
CC(=O)Oc1ccc2occ(-c3ccccc3)c2c1	0%	1%	25*	11%	125*	-29%
Oc1[nH]c2ccccc2c1N=Nc1nc2ccccc2s1	-10%	4%	35*	3%	49*	-1%
Cc1[nH]ncc1-c1ccccc1Cl	7%	9%	-2	-9%	-3	15%
O=C(NC(C(=O)N/N=C/c1cc([N+](=O)[O-])ccc1O)c1n[nH]c(=O)c2ccccc12)c1ccccc1 (configuration not stated)	3%	5%	-1	-9%	-7	-5%
COc1ccc2nc(N3CCN(C(=O)C4CC4)CC3)sc2c1	.	1%	.	.	.	.
COc1ccc(C(=O)CSc2nccn2C)c(OC)c1	-18%	-9%	50*	.	57*	2%
O=C(CCc1nnc(COc2ccccc2)o1)NCc1ccccc1C(F)(F)F	0%	-8%	17*	-3%	48	7%
Cc1cc(-c2n[nH]c(=S)n2/N=C/C(Cl)=C/c2ccccc2)n[nH]1	-5%	?	39*	17%	38*	.
CCOC(=O)N1CCC(NC(=O)c2ccc3c(c2)N(Cc2cc(C)ccc2C)C(=O)c2ccccc2S3(=O)=O)CC1	.	3%	.	.	.	.
CCc1cc(C)cc(OCCNC(=O)c2cncc(Br)c2)c1	-2%	0%	2	-5%	-7	-3%
O=C(Nc1nccs1)NC(C(F)(F)F)C(F)(F)F	0%	-5%	-6	0%	-11	-2%
C/C(=N\NC(=O)c1ccncc1)c1cccnc1	6%	-2%	11	-5%	39	-2%
O=C(Cc1ccccc1F)Nc1ccccc1-c1ccccc1	1%	0%	27*	4%	70*	1%
CC(=O)Nc1nc(C)c(-c2csc(Nc3ccc(O)cc3)n2)s1	1%	-21%	15*	-8%	33	10%
COc1cc(/C=N/NC(=O)c2ccccn2)ccc1OC(=O)c1cccs1	-6%	1%	37*	.	67*	-10%
Cc1cc(C)n(CC(O)COc2ccc3ccccc3c2)n1 (configuration not stated)	0%	6%	26*	-3%	46*	9%
Cc1ccc(CN(C)C(=O)c2cc(COc3ccc(F)cc3Cl)on2)o1	3%	?	31*	-8%	50*	-22%

Compound activity from PubChem BioAssay.
